Inconclusive results are not listed. The source made the active and inactive calls. Unless noted, calls come from the whole dose curve. Where a SMILES comes first, the peptide text is derived from it.
What was measured:
[1] = qHTS assay to identify small molecule agonists of the vitamin D receptor (VDR) signaling pathway - cell viability counter screen (AID 743224; active = well fitted curve in the direction sought with a large enough effect in the repeat runs; an effect the other way counts as inactive or inconclusive; note: series mostly up to about 63 µM; % is set by controls: 0 for no effect and ±100 for the full control effect; nearly all actives have a fitted effect of over 50% in size)
Summary of the method: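 VDR-bla cells were preincubated 4 h at 37C/5% CO2, then exposed to compounds for 16 h. After the 2 h room-temperature bla FRET read, CellTiter-Glo was added to the same wells and luminescence read after 30 min.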

[2] = qHTS assay to identify small molecule antagonists of the vitamin D receptor (VDR) signaling pathway - cell viability counter screen (AID 743225; active = well fitted curve in the direction sought with a large enough effect in the repeat runs; an effect the other way counts as inactive or inconclusive; note: % is set by controls: 0 for no effect and ±100 for the full control effect; nearly all actives have a fitted effect of over 50% in size)
Summary of the method: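 Viability counter screen run in the same wells as the beta-lactamase reporter assay: HEK 293T VDR-UAS-bla cells, 16 h compound exposure at 37C with 3 nM (final) 1-alpha,25-dihydroxyvitamin D3. CellTiter-Glo luminescence, 30 min, room temperature.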

[3] = qHTS assay to identify small molecule agonists of the NFkB signaling pathway (AID 1159509; active = well fitted curve in the direction sought with a large enough effect in the signal ratio in the repeat runs, not every such curve was filed as active; the % refers to the signal ratio; note: series mostly up to about 61 µM; % is set by controls: 0 for no effect and ±100 for the full control effect)
Summary of the method: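 ME-180 NFkB-bla, 2,000 cells/well, overnight plating; cpd pinned in DMSO, 5 h 37 C; B/G FRET substrate 1.5 h RT; ex 405, em 460/530 nm.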

[4] = qHTS assay to identify small molecule agonists of the NFkB signaling pathway - cell viability counter screen (AID 1159515); note: series mostly up to about 61 µM; % is set by controls: 0 for no effect and ±100 for the full control effect; nearly all actives have a fitted effect of over 55% in size
Summary of the method: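 NFkB-bla ME-180 cells, 2,000/well, were plated overnight at 37 C, 5% CO2, then exposed to compounds in DMSO for 5 hr. After the bla FRET read, CellTiter-Glo was added to the same wells; luminescence was read after 30 min at room temperature.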

[5] = qHTS assay to identify small molecule agonists of the endoplasmic reticulum stress response signaling pathway (AID 1159516; active = well fitted activation curve with a large enough effect in the signal ratio in the repeat runs, not every such curve was filed as active; the % refers to the signal ratio; note: % is set by controls: 0 for no effect and ±100 for the full control effect)
Summary of the method: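 CellSensor ESRE-bla HeLa cells, carrying a beta-lactamase reporter driven by the ER stress response element, were plated overnight and exposed to compounds for 5 hr at 37 C. Reporter activity was read as FRET substrate fluorescence after 2 hr at room temperature.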

[6] = qHTS assay to identify small molecule agonists of the endoplasmic reticulum stress response signaling pathway - cell viability counter screen (AID 1159517); note: series mostly up to about 61 µM; % is set by controls: 0 for no effect and ±100 for the full control effect; nearly all actives have a fitted effect of over 50% in size
Summary of the method: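 CellTiter-Glo was added to wells already read for beta-lactamase FRET, and luminescence was recorded 30 min later. Cells: ESRE-bla HeLa, 1,500 per well, compound exposure 5 hr at 37 C.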

[7] = qHTS assay to identify small molecule antagonists of the retinoid-related orphan receptor gamma (ROR-gamma) signaling pathway - cell viability counter screen (AID 1159520; active = well fitted curve in the direction sought with a large enough effect in the repeat runs; an effect the other way counts as inactive or inconclusive; note: % is set by controls: 0 for no effect and ±100 for the full control effect; nearly all actives have a fitted effect of over 50% in size)
Summary of the method: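 Tet-on ROR gamma CHO cells (1,000/well) were plated 4 hr, given compounds in DMSO for 2 hr at 37 C, then induced with 1 uM final doxycycline for 16 hr. Viability was read as ATP by CellTiter-Glo luminescence after 30 min.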

[8] = molecular target: Nuclear receptor ROR-gamma (Homo sapiens) (UniProt P51449); assay: qHTS assay to identify small molecule antagonists of the retinoid-related orphan receptor gamma (ROR-gamma) signaling pathway (AID 1159521; active = well fitted curve in the direction sought with a large enough effect in the repeat runs; an effect the other way counts as inactive or inconclusive)
Summary of the method: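 Luminescence readout (ONE-Glo, 30 min RT) after 16 h doxycycline induction; loss of signal scored as antagonism. CHO cells with TET-inducible RORγ and RORE-LUC reporter; compounds added 2 h before 1 uM final doxycycline.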

[9] = qHTS assay to identify small molecule agonists of the AP-1 signaling pathway - cell viability counter screen (AID 1159525); note: nearly all actives have a fitted effect of over 55% in size
Summary of the method: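 ME-180 AP-1-bla, 2500 cells/well, Opti-MEM + 0.5% dialyzed FBS; overnight 37 °C; cpd 15-pt titration, 5 h 37 °C; CellTiter-Glo 30 min RT; luminescence read; normalised to TOAB and DMSO controls.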

[10] = qHTS assay to identify small molecule agonists of the AP-1 signaling pathway (AID 1159526); note: % is set by controls: 0 for no effect and ±100 for the full control effect

C[C@H]1[C@@H](c2ccccc2)NC(=O)N1C
inactive: outcome [1] | outcome [2] | outcome [3] | outcome [4] | outcome [5] | outcome [6] | outcome [7] | outcome [8] | outcome [9] | outcome [10]

C=CCCCC
inactive: outcome [2] | outcome [3] | outcome [4] | outcome [5] | outcome [6] | outcome [7] | outcome [8] | outcome [9] | outcome [10]

CC(=O)O[C@@H]1CC2CCC1(C)C2(C)C (some centres not stated)
inactive: outcome [1] | outcome [2] | outcome [3] | outcome [4] | outcome [5] | outcome [6] | outcome [7] | outcome [8] | outcome [9] | outcome [10]

CC(C)CO
inactive: outcome [1] | outcome [2] | outcome [3] | outcome [4] | outcome [5] | outcome [6] | outcome [7] | outcome [8] | outcome [9] | outcome [10]

COc1c2occc2c(OC)c2c(=O)cc(C)oc12
inactive: outcome [1] | outcome [2] | outcome [3] | outcome [4] | outcome [5] | outcome [6] | outcome [7] | outcome [8] | outcome [9] | outcome [10]

CC(=O)OC(C)=O
inactive: outcome [1] | outcome [2] | outcome [3] | outcome [4] | outcome [5] | outcome [6] | outcome [7] | outcome [8] | outcome [9] | outcome [10]

C[Si]1(C)O[Si](C)(C)O[Si](C)(C)O[Si](C)(C)O[Si](C)(C)O1
inactive: outcome [1] | outcome [2] | outcome [3] | outcome [4] | outcome [5] | outcome [6] | outcome [7] | outcome [8] | outcome [9] | outcome [10]

CC(O)COC(C)(C)C (configuration not stated)
inactive: outcome [1] | outcome [2] | outcome [3] | outcome [4] | outcome [5] | outcome [6] | outcome [7] | outcome [8] | outcome [9] | outcome [10]

COC(C)(OC)OC
inactive: outcome [1] | outcome [2] | outcome [3] | outcome [4] | outcome [5] | outcome [6] | outcome [7] | outcome [8] | outcome [9] | outcome [10]

Cc1ccc(N)cc1S(=O)(=O)O
inactive: outcome [2] | outcome [3] | outcome [4] | outcome [5] | outcome [6] | outcome [7] | outcome [8] | outcome [9] | outcome [10]

O=C(Cl)c1ccccc1[N+](=O)[O-]
inactive: outcome [1] | outcome [2] | outcome [3] | outcome [4] | outcome [5] | outcome [6] | outcome [7] | outcome [8] | outcome [9] | outcome [10]

C=CCSSCCC
inactive: outcome [1] | outcome [2] | outcome [3] | outcome [4] | outcome [5] | outcome [6] | outcome [7] | outcome [8] | outcome [9] | outcome [10]

O=C(CCCCC(=O)Nc1c(I)cc(I)c(C(=O)O)c1I)Nc1c(I)cc(I)c(C(=O)O)c1I
inactive: outcome [1] | outcome [2] | outcome [3] | outcome [4] | outcome [5] | outcome [6] | outcome [7] | outcome [8] | outcome [9] | outcome [10]

CCCCOC(=O)C(C)O (configuration not stated)
inactive: outcome [2] | outcome [3] | outcome [4] | outcome [5] | outcome [6] | outcome [7] | outcome [8] | outcome [9] | outcome [10]

O=C1c2ccccc2C(=O)c2cc(Cl)ccc21
inactive: viability change, negative = cytotoxic [2] -4.02% [at 6.95 µM] | activation [3] -0.467% [at 6.95 µM] | activity, negative = cytotoxic [4] 13.9% [at 6.95 µM] | activation [5] 0.175% [at 6.95 µM] | activity change, negative = cytotoxicity [6] 0.196% [at 6.95 µM] | activity, negative = cytotoxicity [7] 5.88% [at 8.39 µM] | activity change, negative = inhibition [8] 38.6% [at 8.39 µM] | viability change, negative = cytotoxic [9] 1.45% [at 6.97 µM] | activation [10] -9.9% [at 6.97 µM]

CC(=O)N[C@@H](CO)C(=O)N[C@@H](CC(=O)O)C(=O)N[C@@H](CCCCN)C(=O)N1CCC[C@H]1C(=O)O (Ac-SDKP-OH)
inactive: outcome [2] | outcome [3] | outcome [4] | outcome [5] | outcome [6] | outcome [7] | outcome [8] | outcome [9] | outcome [10]

CCOCCOCC
inactive: outcome [2] | outcome [3] | outcome [4] | outcome [5] | outcome [6] | outcome [7] | outcome [8] | outcome [9] | outcome [10]

CC(C)c1ccc(C=O)cc1
inactive: outcome [1] | outcome [2] | outcome [3] | outcome [4] | outcome [5] | outcome [6] | outcome [7] | outcome [8] | outcome [9] | outcome [10]

COC(=O)/C=C\C(=O)O
inactive: outcome [1] | outcome [2] | outcome [3] | outcome [4] | outcome [5] | outcome [6] | outcome [7] | outcome [8] | outcome [9] | outcome [10]

C=C(C)C1CC=C(C)C(=O)C1 (configuration not stated)
inactive: outcome [2] | outcome [3] | outcome [4] | outcome [5] | outcome [6] | outcome [7] | outcome [8] | outcome [9] | outcome [10]

Cc1ccnc(N)c1
inactive: outcome [2] | outcome [3] | outcome [4] | outcome [5] | outcome [6] | outcome [7] | outcome [8] | outcome [9] | outcome [10]

CN1C[C@@H]2C[C@H]1CN2c1cc2c(cc1F)c(=O)c(C(=O)O)cn2C1CC1
inactive: outcome [1] | outcome [2] | outcome [3] | outcome [4] | outcome [5] | outcome [6] | activity, negative = cytotoxicity [7] 0.279% [at 19 µM] | activity change, negative = inhibition [8] 4.47% [at 19 µM] | viability change, negative = cytotoxic [9] 6.22% [at 15.8 µM] | activation [10] -4.01% [at 15.8 µM]

CC(=O)CC(=O)OC(C)(C)C
inactive: outcome [1] | outcome [2] | outcome [3] | outcome [4] | outcome [5] | outcome [6] | outcome [7] | outcome [8] | outcome [9] | outcome [10]

OC1OCCOC1O (configuration not stated)
inactive: outcome [1] | outcome [2] | outcome [3] | outcome [4] | outcome [5] | outcome [6] | outcome [7] | outcome [8] | outcome [9] | outcome [10]

Reference: PubChem BioAssay (Tox21)
